Results on 15 compounds are retold here after ChEMBL document CHEMBL1961873, “Compounds: GSK PKIS; Assays: Nanosyn kinase panel” (2012).

SMILES strings stand for the structures.
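Note: mean PAK6 inhibition reported from the GSK PKIS screen.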

Sequence of Serine/threonine-protein kinase PAK 6 (Homo sapiens) (Q9NQU5 whole entry, looked up): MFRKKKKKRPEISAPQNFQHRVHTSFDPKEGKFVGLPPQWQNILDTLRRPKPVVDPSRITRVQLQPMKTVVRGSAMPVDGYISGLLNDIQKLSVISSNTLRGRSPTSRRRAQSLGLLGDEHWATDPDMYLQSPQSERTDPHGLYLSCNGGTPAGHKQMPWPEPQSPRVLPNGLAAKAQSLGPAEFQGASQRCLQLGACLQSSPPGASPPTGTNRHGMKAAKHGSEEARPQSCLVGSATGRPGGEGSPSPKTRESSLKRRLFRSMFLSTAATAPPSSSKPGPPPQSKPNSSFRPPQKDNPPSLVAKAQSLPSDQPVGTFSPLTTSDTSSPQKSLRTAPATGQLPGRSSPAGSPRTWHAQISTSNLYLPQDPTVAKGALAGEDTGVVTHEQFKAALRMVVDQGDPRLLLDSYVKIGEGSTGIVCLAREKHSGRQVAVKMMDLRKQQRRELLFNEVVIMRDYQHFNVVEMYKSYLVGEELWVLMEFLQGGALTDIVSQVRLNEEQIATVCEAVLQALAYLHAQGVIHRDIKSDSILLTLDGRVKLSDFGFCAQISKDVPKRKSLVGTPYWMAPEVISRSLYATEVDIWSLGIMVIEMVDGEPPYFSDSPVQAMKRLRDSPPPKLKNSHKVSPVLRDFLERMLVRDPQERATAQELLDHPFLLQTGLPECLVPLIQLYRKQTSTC

This experiment concerns the target Serine/threonine-protein kinase PAK 6 (Homo sapiens) (UniProt Q9NQU5). Particulars: at 0.1 µM.
In general, inhibition refers to the change of the read-out against control, counted positive when it falls. Regarding `c1ccc(-c2n[nH]cc2-c2ccnc(-c3ccc(OCCN4CCOCC4)cc3)c2)nc1`, the inhibition turned out to be 7.57%.

For `COc1cccc(/C=N/Nc2ncnc3c2cnn3-c2cccc(OC)c2)c1`, the inhibition is -3.17%.

Take `CCS(=O)(=O)c1ccc(OC)c(Nc2ncc(-c3cccc(-c4ccccc4F)c3)o2)c1`: the inhibition stood at 12.3%. Next, `Fc1ccc(-c2ncn(C3CCNCC3)c2-c2ccnc(Oc3ccc(Oc4ccccc4)cc3)n2)cc1`: -6.7%; `NCc1ccc(-n2c(-c3nonc3N)nc3cnccc32)cc1`: -1.38%; `CCc1nccc2c1nc(-c1nonc1N)n2CC`: 3.51%. The same measure for `COc1cc2ncn(-c3cc(OCCc4ccccc4)c(C(N)=O)s3)c2cc1OC`: 1.18%; for `FC(F)(F)c1cccc(Nc2nccc(-c3cnn4nc(-c5ccccc5)ccc34)n2)c1`: -2.37%. Next, `COC(=O)Nc1nc2ccc(Sc3ccc(NC(=O)Nc4cc(C(F)(F)F)ccc4F)cc3)cc2[nH]1`: -4.57%; `COc1ccc(C2=C(N3CCc4ccccc43)C(=O)NC2=O)cc1`: 3.36%.

For the compound `CN1CCN(CCCNc2nc3ccc(Oc4ccc(NC(=O)Nc5cc(C(F)(F)F)ccc5F)cc4)cc3[nH]2)CC1`, the inhibition was -3.01%. The same measure for `CCC(=O)Nc1ccc(C)c(-c2ccc(C(=O)NCC3CC3)cc2)c1`: -8.71%; for `CN(c1ccc(NC(=O)Nc2c(Cl)cccc2Cl)cc1)c1ccnc(Nc2cccc(CS(C)(=O)=O)c2)n1`: 7.14%; for `NS(=O)(=O)c1ccc(N/N=C2\C(=O)Nc3ccc(C(=O)NCCCn4ccnc4)cc32)cc1`: -2.98%. Next, `Cc1ccc(NC(=O)c2ccoc2)cc1-c1ccc(C(=O)NCC2CC2)cc1`: -5.33%.
